Screens as filed in PubChem.
FBW7 activator – human FBW7 E3 ligase activation, primary screen | AlphaScreen FBW7–phospho-cyclin E peptide binding, activator screen | normalized activity (activation), % at 26.1 µM | 650,000 compounds, 0.13% hits | AID 1259310; in the data active means normalized activity above about 1.9%;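 further: purified mutant Fbw7 with reduced substrate affinity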
TEAD-YAP inh – TEAD-YAP interaction inhibition | AID 1259422 | inhibition, % at 9.12 µM | 640,000 compounds, 1.4% hits | HEK-TIYL cells, TEAD-Gal4/YAP UAS-luciferase luminescence; in the data active means inhibition above about 32%;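 further: 0% = median of test compound wells and 100% = reference inhibitor wells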
MITF inh – blocks human microphthalmia-associated transcription factor | inhibition, % at 2.6 µM | 650,000 compounds, 0.91% hits | AlphaScreen MITF homodimerization, bead proximity signal | O75030; in the data active means inhibition above about 50%;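 further: 0% = vehicle wells with protein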
GPR151 activ – activators of human GPR151; PathHunter beta-arrestin GPR151 cells, luminescence; activation, % at 11.2 µM; 650,000 compounds, 1% hits; in the data active means activation above about 4.9%;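 further: 0% = median of compound wells and 100% = cells with positive control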
GPR151 confirm – human GPR151 activation, confirmation screen; GPR151 PathHunter beta-arrestin cells, luminescence, 90 min; % of EA-reagent control over plate median; 6,700 tested, under 10 active; activation, % at 11.2 µM; shares compounds with GPR151 activ;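 active means mean percent activation across replicates above the confirmation screen cutoff of 4.91%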
GPR119 ag – GPR119 activation, counter-screen for GPR151 activators. shares compounds with GPR151 activ. GPR119 PathHunter beta-arrestin cells, luminescence, 90 min; 0 = compound-well median, 100 = enzyme-acceptor control. activation, % at 11.2 µM. 6,700 compounds, 0.3% hits. AID 1508611;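 active means mean percent activation in the counterscreen above 29.09%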;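 further: counterscreen on off-target GPR119 to flag nonselective hits from the GPR151 activator screen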
* = called active by the depositor; nt = not tested or not shown; ! = not confirmed by another sample. In the library only some 3.5% were active in any assay of this set; here they are far more common.

SMILES | FBW7 activator | TEAD-YAP inh | MITF inh | GPR151 activ | GPR151 confirm | GPR119 ag
Cc1csc(NC(=O)c2cccn(Cc3ccc(Cl)cc3)c2=O)n1 | 0 | -2 | 17 | 4.9* | -1 | -16
C=CCN1C(=O)CN=C(c2ccccc2)c2cc(CC)sc21 | 0 | -13 | 13 | 0 | nt | nt
CCOc1ccc(NC(=O)CN2C(=O)C(C)N=C(c3ccccc3)c3ccccc32)cc1 (stereo not given) | 0 | 8 | -1 | 1 | nt | nt
Fc1ccc(F)c(CN2CCN(Cc3ccccc3)CC2)c1 | 0 | -2 | -2 | 4 | nt | nt
CCCN1CCC[C@@H]2Cc3[nH]ncc3C[C@H]21 | 0 | -1 | -1 | 7.8*! | 1 | -7
CN1CCN(c2ccc(/C=C(\C#N)C(N)=O)cc2[N+](=O)[O-])CC1 | 0 | 0 | 16 | 17* | 1 | 5
CC1=C(C(=O)OC(C)C)C2(C(=O)Nc3ccc(Br)cc32)C(C#N)=C(N)O1 (stereo not given) | 0 | 5 | 19 | 14* | 0 | -6
O=c1c2ccccc2nc(/C=C/c2ccco2)n1-c1ccc(O)cc1 | 0 | 11 | 13 | 5.1* | 2 | 10
